Source: PubChem BioAssay (NCATS)
Records with an inconclusive call do not appear. The source made the active and inactive calls. Calls come from the whole dose curve; as a rule, active = well fitted inhibition curve with a large enough effect; inconclusive = small, poorly fitted or top-dose-only effect; inactive = flat fitted curve, though single readings scatter.
% is set by controls: 0 for no effect and ±100 for the full control effect; potency is the fitted concentration of half-maximal effect.

Each compound was assayed on CRL-7250 (assay: qHTS assay to identify novel small-molecules to repurpose for Merkel cell carcinoma treatment (AID 1296009; note: nearly all actives have a fitted effect of over 60% in size)). Details: MCC and control cell lines, CellTiter-Glo viability, 72 h; at 44.8 µM (top of the series) unless noted.
How it was run: (§1)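 Cells were treated for 72 hr at 37 degree celsius with compounds in 8- or 11-point dose response. Viability was read by CellTiter-Glo luminescence, normalized to no-cell (cytotoxicity) and DMSO controls.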
In the case of `COc1ccc(CCN2CCN(CCCc3ccccc3)CC2)cc1OC`, the outcome was “inactive”. `O=C1CCCC2=C1C(c1[nH]ncc1Cl)N=C(Nc1nc3ccccc3o1)N2` (configuration not stated) was tested, and the outcome was “inactive”. For `CC(C)[C@H](CO)Nc1nc(Nc2ccc(C(=O)O)c(Cl)c2)c2ncn(C(C)C)c2n1`, the outcome was “inactive [at 17.4 µM]”. In the case of `C=C[C@@H]1CN2CCC1C[C@H]2[C@H](O)c1ccnc2ccccc12` (some centres not stated), the outcome was “inactive”. For `CCc1c(C)[nH]c2c1C(=O)C(CN1CCOCC1)CC2` (configuration not stated), the outcome was “inactive”. With `O=C(O)CCC1CCC(c2cc(F)ccc2F)(S(=O)(=O)c2ccc(Cl)cc2)CC1` (configuration not stated) the outcome was “inactive”. For `O=C(Nc1cccc(C2=NCCN2)c1)Nc1cccc(C2=NCCN2)c1`, the outcome was “inactive [at 17.4 µM]”. `CC(=O)Nc1ccc(O)cc1` was tested, and the outcome was “inactive”. In the case of `CC(C)OC(=O)c1cc(C(=O)OC(C)C)cc([N+](=O)[O-])c1`, the outcome was “inactive [at 92 µM]”. In the case of `COc1ccc(CCN(C)CCCOc2ccc(S(=O)(=O)c3[nH]c4ccccc4c3C(C)C)cc2)cc1OC`, the outcome was “inactive”. For `O=C(C=Cc1c(C(=O)O)[nH]c2cc(Cl)cc(Cl)c12)Nc1ccccc1`, the outcome was “inactive”. For `CC(C[N+](C)(C)C)OC(N)=O` (configuration not stated), the outcome was “inactive”. In the case of `C[C@@H]1CN(c2c(F)c(N)c3c(=O)c(C(=O)O)cn(C4CC4)c3c2F)C[C@H](C)N1`, the outcome was “inactive [at 17.4 µM]”. `COc1ccccc1N1CCN(CC(O)COc2cc(OC)c(OC)c(OC)c2)CC1` (configuration not stated) was tested, and the outcome was “inactive”. With `CC(C)(C)COc1ccc(-n2cc(C(=O)O)cn2)cc1C#N` the outcome was “inactive”. In the case of `CCN(CC)CCNC(=O)c1ccc(NC(C)=O)cc1`, the outcome was “inactive”. In the case of `O=S(c1cc(Cl)cc(Cl)c1O)c1cc(Cl)cc(Cl)c1O`, the outcome was “inactive”. For `O=[N+]([O-])c1cccc(S(=O)(=O)NCCNS(=O)(=O)c2cccc([N+](=O)[O-])c2)c1`, the outcome was “inactive”. `O=C(C=Cc1ccc(/C=C/C(=O)Nc2ccc(C3=NCCN3)cc2)cc1)Nc1ccc(C2=NCCN2)cc1` was tested, and the outcome was “inactive”. In the case of `Cc1cccc(C)c1NC(=O)c1ccccc1C(=O)O`, the outcome was “inactive”.

The compounds below were run on MCC-13 in the same assay as above. Details: MCC and control cell lines, CellTiter-Glo viability, 72 h; series mostly up to 46 µM; activity change, negative = cytotoxicity: at the top concentration.
How it was run: as §1
With `CC(C)(O)C=CC(=O)[C@](C)(O)[C@H]1[C@H](O)C[C@]2(C)[C@@H]3CC=C4[C@@H](C=C(O)C(=O)C4(C)C)[C@]3(C)C(=O)C[C@@]12C` the Potency was 264 nM (active). For `C=C[C@@H]1CN2CCC1C[C@H]2[C@H](O)c1ccnc2ccccc12` (some centres not stated), the “activity change, negative = cytotoxicity” value was -4.46% (inactive). In the case of `c1ccc(CCCN2CCN(CCOC(c3ccccc3)c3ccccc3)CC2)cc1`, the “activity change, negative = cytotoxicity” value was -11.3% (inactive). In the case of `Cc1c(C(=O)Nc2cccc(C(F)(F)F)c2)cc(-c2ccccc2)n1CCCN1CCOCC1`, the “activity change, negative = cytotoxicity” value was -15% (inactive). `O=C(O)c1cc(Oc2ccc(C(F)(F)F)cc2Cl)ccc1[N+](=O)[O-]` was tested, and the “activity change, negative = cytotoxicity” value was -3.74% (inactive). In the case of `S=C(SSC(=S)N1CCCCC1)N1CCCCC1`, the Potency was 168 nM (active). In the case of `ClC1=C(Cl)[C@]2(Cl)[C@@H]3[C@@H]4C[C@@H]([C@H]5O[C@@H]45)[C@@H]3[C@@]1(Cl)C2(Cl)Cl`, the “activity change, negative = cytotoxicity” value was -6.82% [at 92.7 µM] (inactive). For `Nc1ccc(N=Nc2ccccc2)cc1`, the “activity change, negative = cytotoxicity” value was -16.2% [at 92.7 µM] (inactive). With `CC(C)Oc1cccc(NC(=O)c2ccccc2C(F)(F)F)c1` the “activity change, negative = cytotoxicity” value was -3.71% [at 92.7 µM] (inactive). `CC(=O)[O][Hg][c]1ccccc1` was tested, and the Potency was 1060 nM (active). With `CCCN1CCO[C@@H]2c3cc(O)ccc3OC[C@@H]21` the “activity change, negative = cytotoxicity” value was -1.27% (inactive).

These compounds were tested on MCC-26 in the same assay as above. Details: MCC and control cell lines, CellTiter-Glo viability, 72 h; series mostly up to 46 µM; activity change, negative = cytotoxicity: at the top concentration.
How it was run: as §1
In the case of `CO/C=C(/C(=O)OC)c1ccccc1Oc1cc(Oc2ccccc2C#N)ncn1`, the “activity change, negative = cytotoxicity” value was -12.4% [at 92.7 µM] (inactive). `C=C[C@@H]1CN2CCC1C[C@H]2[C@H](O)c1ccnc2ccccc12` (some centres not stated) was tested, and the “activity change, negative = cytotoxicity” value was -11.3% (inactive). With `c1ccc(CCCN2CCN(CCOC(c3ccccc3)c3ccccc3)CC2)cc1` the “activity change, negative = cytotoxicity” value was -18.8% (inactive). With `Cc1c(C(=O)Nc2cccc(C(F)(F)F)c2)cc(-c2ccccc2)n1CCCN1CCOCC1` the “activity change, negative = cytotoxicity” value was -7.13% (inactive). For `O=C(O)c1cc(Oc2ccc(C(F)(F)F)cc2Cl)ccc1[N+](=O)[O-]`, the “activity change, negative = cytotoxicity” value was -2.24% (inactive). For `S=C(SSC(=S)N1CCCCC1)N1CCCCC1`, the Potency was 133 nM (active). In the case of `ClC1=C(Cl)[C@]2(Cl)[C@@H]3[C@@H]4C[C@@H]([C@H]5O[C@@H]45)[C@@H]3[C@@]1(Cl)C2(Cl)Cl`, the “activity change, negative = cytotoxicity” value was 9.94% [at 92.7 µM] (inactive). For `Nc1ccc(N=Nc2ccccc2)cc1`, the “activity change, negative = cytotoxicity” value was -5.38% [at 92.7 µM] (inactive). In the case of `CC(C)Oc1cccc(NC(=O)c2ccccc2C(F)(F)F)c1`, the “activity change, negative = cytotoxicity” value was -10.4% [at 92.7 µM] (inactive). `C[C@@H]1CC[C@@]2(OC1)O[C@H]1C[C@H]3[C@@H]4CC=C5C[C@@H](O[C@@H]6O[C@H](CO)[C@@H](O[C@@H]7O[C@@H](C)[C@H](O)[C@@H](O)[C@@H]7O)[C@H](O)[C@@H]6O[C@@H]6O[C@@H](C)[C@H](O)[C@@H](O)[C@@H]6O)CC[C@]5(C)[C@@H]4CC[C@]3(C)[C@@H]1[C@H]2C` was tested, and the Potency was 10500 nM (active). `CC(=O)[O][Hg][c]1ccccc1` was tested, and the Potency was 2660 nM (active). In the case of `CCCN1CCO[C@@H]2c3cc(O)ccc3OC[C@@H]21`, the “activity change, negative = cytotoxicity” value was -0.67% (inactive).

The compounds below were run on MKL-1 in the same assay as above. Details: MCC and control cell lines, CellTiter-Glo viability, 72 h; series mostly up to 46 µM; activity change, negative = cytotoxicity: at the top concentration.
How it was run: as §1
`CC(C)(O)C=CC(=O)[C@](C)(O)[C@H]1[C@H](O)C[C@]2(C)[C@@H]3CC=C4[C@@H](C=C(O)C(=O)C4(C)C)[C@]3(C)C(=O)C[C@@]12C` was tested, and the Potency was 66.2 nM (active). In the case of `C=C[C@@H]1CN2CCC1C[C@H]2[C@H](O)c1ccnc2ccccc12` (some centres not stated), the “activity change, negative = cytotoxicity” value was -6.62% (inactive). For `Cc1c(C(=O)c2cccc3ccccc23)c2cccc3c2n1[C@H](CN1CCOCC1)CO3`, the Potency was 23500 nM (active). `c1ccc(CCCN2CCN(CCOC(c3ccccc3)c3ccccc3)CC2)cc1` was tested, and the “activity change, negative = cytotoxicity” value was -25.9% (inactive). With `CC=C(C)C(=O)N[C@@H](c1ccccc1)[C@@H](O)C(=O)O[C@H]1C[C@@]2(O)[C@@H](OC(=O)c3ccccc3)[C@@H]3[C@]4(OC(C)=O)CO[C@@H]4C[C@H](O)[C@@]3(C)C(=O)[C@H](OC(C)=O)C(=C1C)C2(C)C` the “activity change, negative = cytotoxicity” value was -51.7% (inactive). For `Cc1c(C(=O)Nc2cccc(C(F)(F)F)c2)cc(-c2ccccc2)n1CCCN1CCOCC1`, the “activity change, negative = cytotoxicity” value was -17% (inactive). With `O=C(O)c1cc(Oc2ccc(C(F)(F)F)cc2Cl)ccc1[N+](=O)[O-]` the “activity change, negative = cytotoxicity” value was 0.8% (inactive). `S=C(SSC(=S)N1CCCCC1)N1CCCCC1` was tested, and the Potency was 133 nM (active). In the case of `ClC1=C(Cl)[C@]2(Cl)[C@@H]3[C@@H]4C[C@@H]([C@H]5O[C@@H]45)[C@@H]3[C@@]1(Cl)C2(Cl)Cl`, the “activity change, negative = cytotoxicity” value was -15.7% [at 92.7 µM] (inactive). In the case of `Nc1ccc(N=Nc2ccccc2)cc1`, the “activity change, negative = cytotoxicity” value was -10.6% [at 92.7 µM] (inactive). With `CC(C)Oc1cccc(NC(=O)c2ccccc2C(F)(F)F)c1` the “activity change, negative = cytotoxicity” value was -6.84% [at 92.7 µM] (inactive). `CC[C@H]1C=CC=CC[C@@H](C)[C@H](O)[C@@](C)(O)C(=O)[C@@H](C)[C@H](O)[C@@H](C)C(=O)[C@@H](C)[C@H](O)[C@@H](C)C=CC(=O)O[C@@H]2[C@@H](C)[C@H](CC1)O[C@]1(CC[C@H](C)[C@H](C[C@@H](C)O)O1)[C@H]2C` was tested, and the Potency was 296 nM (active). In the case of `COc1ccc2c(c[n+](C)c3c4cc5c(cc4ccc23)OCO5)c1OC`, the Potency was 2350 nM (active). `CCCN1CCO[C@@H]2c3cc(O)ccc3OC[C@@H]21` was tested, and the “activity change, negative = cytotoxicity” value was -10.5% (inactive).
